According to PubChem BioAssay (NCATS):
Results filed as inconclusive are left out. Where a call stands in place of a potency, no number is given. Calls of active or inactive are those of the source. Calls come from the whole dose curve; as a rule, active = well fitted activation curve with a large enough effect; inconclusive = small, poorly fitted or top-dose-only effect; inactive = no such curve, though single readings can be large or run the other way.

molecular target: D(1A) dopamine receptor (Homo sapiens) (UniProt P21728); test: HTS Assay for Allosteric Agonists of the Human D1 Dopamine Receptor: Primary Screen for Potentiators (AID 488982); settings: HEK293 T-REx D1 inducible cells, calcium flux, kinetic fluorescence; series mostly up to 8.37 µM
Excerpt: Dopamine receptors (DARs) are involved in the etiology and/or therapy of a number of neuropsychiatric and endocrine disorders. For instance, all receptor-based antiparkinsonian drugs work via stimulating the […] DAR subtype whereas all FDA-approved antipsychotic agents are antagonists of this receptor. […] There are three different types of allosteric modulators that we are seeking, two of which will stimulate or augment receptor signaling, allosteric agonists and potentiators, while the third, allosteric antagonists, will attenuate receptor signaling. The present primary screening assay measures compound agonism by tracking calcium flux in a […], inducible Hek293 Trex D1 cell line.
Freshly passaged cells are plated in 1536 well black, clear bottom plates at a density of 4000 cells/well in 3 ul of complete media containing 1x tetracycline inducer. After an overnight incubation at 30 C in 5% CO2, cells are loaded with 2 ul of the no wash Calcium Assay Kit (ABD Bioquest) and incubated at room temperature for 30 to 90 minutes. A 10 cycle (1 second/cycle) baseline measurement is taken and then the FDSS online 1536 pintool delivers 23 nl of compound library (as well as dopamine controls) to the plate. The plate is measured for kinetically at 1 cycle/sec for 180 seconds and is considered to be the agonist portion of the assay (eg, compounds which activate a positive calcium response during this portion are flagged as potential agonists). Following the 180 second read, 1 ul of an EC20 of dopamine is delivered by an onboard pipette head. Measurements are taken kinetically for an additional 180 seconds.
Potency is the fitted concentration of half-maximal effect.

Chain of D(1A) dopamine receptor (Homo sapiens) (P21728 whole entry, looked up): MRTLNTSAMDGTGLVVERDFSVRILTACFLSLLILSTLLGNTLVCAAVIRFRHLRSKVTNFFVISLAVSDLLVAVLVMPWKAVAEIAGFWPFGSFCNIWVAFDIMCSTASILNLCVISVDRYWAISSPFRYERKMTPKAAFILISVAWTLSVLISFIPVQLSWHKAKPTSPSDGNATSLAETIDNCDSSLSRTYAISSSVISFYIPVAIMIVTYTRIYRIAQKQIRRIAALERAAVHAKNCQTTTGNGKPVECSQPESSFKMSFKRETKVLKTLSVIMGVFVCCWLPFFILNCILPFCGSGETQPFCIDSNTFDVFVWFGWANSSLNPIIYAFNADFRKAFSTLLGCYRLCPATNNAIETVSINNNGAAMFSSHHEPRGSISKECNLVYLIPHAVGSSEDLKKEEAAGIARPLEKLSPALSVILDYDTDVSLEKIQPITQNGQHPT

Compound | Potency
CCOC(=O)C1=C[C@]2(CC)CCCN3CCc4c(n1c1ccccc41)[C@@H]32 | 3.26 µM (active)
O=C1CCC(N2C(=O)c3ccccc3C2=O)C(=O)N1 (stereo not given) | inactive
CC(C)(Sc1ccc(CCN(CCCCC2CCCCC2)C(=O)NC2CCCCC2)cc1)C(=O)O | inactive
CC(C)(C)NCC(O)c1ccc(O)c(CO)c1 (stereo not given) | inactive
Cc1oncc1C(=O)Nc1ccc(C(F)(F)F)cc1 | inactive
CCCCNc1cc(C(=O)O)cc(S(N)(=O)=O)c1Oc1ccccc1 | inactive
C[C@]12CCC(=O)C=C1CC[C@@H]1[C@@H]2[C@@H](O)C[C@@]2(C)[C@H]1CC[C@]2(O)C(=O)CO | inactive
Cn1cnc([N+](=O)[O-])c1Sc1ncnc2nc[nH]c12 | inactive
CCn1cc(C(=O)O)c(=O)c2cc(F)c(N3CCNC(C)C3)c(F)c21 (stereo not given) | inactive
CNC[C@H](O)c1cccc(O)c1 | inactive
Cc1ccc(N(CC2=NCCN2)c2cccc(O)c2)cc1 | inactive
Cc1cccc(-c2[nH]c(C(C)(C)C)nc2-c2ccc3nccnc3c2)n1 | inactive
NS(=O)(=O)c1cc2c(cc1Cl)NC=NS2(=O)=O | inactive
CCOC(=O)N1CCC(=C2c3ccc(Cl)cc3CCc3cccnc32)CC1 | inactive
Nc1nc2ccc(OC(F)(F)F)cc2s1 | inactive
NC(N)=NC(=O)c1nc(Cl)c(N)nc1N | inactive
Cc1cn[nH]c1 | inactive
CC(C)NCC(O)COc1ccc(COCCOC(C)C)cc1 (stereo not given) | inactive
NC(=O)c1cnccn1 | inactive
Cc1cnc(NC(=O)C2=C(O)c3ccccc3S(=O)(=O)N2C)s1 | inactive

Compound | Potency
Nc1nc2c(ncn2COCCO)c(=O)[nH]1 | inactive
Nc1ccc(S(=O)(=O)Nc2ccnn2-c2ccccc2)cc1 | inactive
O=C(O)COCCN1CCN(C(c2ccccc2)c2ccc(Cl)cc2)CC1 (stereo not given) | inactive
N=c1nc(N2CCCCC2)cc(N)n1O | inactive
NCCCC(N)(C(=O)O)C(F)F (stereo not given) | inactive
c1ccc([C@H]2CN3CCSC3=N2)cc1 | inactive
NNCCc1ccccc1 | inactive
CCC(C)N(C)C(=O)c1cc2ccccc2c(-c2ccccc2Cl)n1 (stereo not given) | inactive
O=c1[nH]cnc2[nH]ncc12 | inactive
NC[C@H](O)c1ccc(O)c(O)c1 | inactive
CC(=O)Oc1ccccc1C(=O)O | inactive
N[C@@H]1CONC1=O | inactive
Cc1ccccc1C(OCCN(C)C)c1ccccc1 (stereo not given) | inactive
Clc1cccc(Cl)c1NC1=NCCN1 | inactive
O=C1CCc2cc(OCCCCc3nnnn3C3CCCCC3)ccc2N1 | inactive
OC(CCN1CCCCC1)(c1ccccc1)C1CC2C=CC1C2 (stereo not given) | inactive
OC(CN1CCC(Cc2ccc(F)cc2)CC1)c1ccc(Cl)cc1 (stereo not given) | inactive
Cc1cc2c(C(C)C)c(O)c(O)c(C=O)c2c(O)c1-c1c(C)cc2c(C(C)C)c(O)c(O)c(C=O)c2c1O | inactive
C1COC(NC(C2CC2)C2CC2)=N1 | inactive
O=c1n(CCCN2CCN(c3cccc(Cl)c3)CC2)nc2ccccn12 | inactive
